# Measurements published in PubChem BioAssay.
# Where “and” joins values, the source holds several entries; their conditions need not be identical. Identical values can stand only once. Inconclusive results are not listed. Calls of active or inactive are those of the source.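 Rule for the calls, unless noted: active = compounds whose cell count with miR-34 switched on is under 0.7 times the count with it off; inactive = the rest.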
# Key:
# [1] = liver-stage malaria parasite growth inhibition, primary screen, cell-based, HepG2, luciferase luminescence, HepG2 viability (AID 624349; in the data active = parasite load remaining mostly below about 12%, no sharp cut-off; inactive = mostly above about 10%;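 note: 100% = mean of DMSO negative control wells on the same plate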); settings: P. berghei liver stage in HepG2, luciferase luminescence, concentration not given here; parasite load remaining: stronger effect = lower value; viability: measured here: HepG2 viability without parasites
# [2] = stimulators of nuclear beta-catenin in C2C12, primary screen, imaging, WNT3A-conditioned medium, mouse C2C12, NPC library (AID 1117326; in the data active = nuclear beta-catenin stimulation mostly above about 4.2%, no sharp cut-off; inactive = mostly below about 10%); settings: stronger effect = higher value
# [3] = stimulators of insulin release from INS-1E, primary screen, cell-based, 5 mM glucose, NPC library (AID 1117329;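 active = compound raises insulin release from rat beta cells at 5 mM glucose, no numeric limit stated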); settings: rat INS-1E insulin secretion, at 10 µM, stronger effect = higher value
# [4] = growth inhibition of GSK3B-pretreated HCT116 cells – cell-based, CellTiter-Glo, 0.2 to 20 µM (AID 1117336;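 active = compounds lowering colon cancer cell viability after pretreatment blocking the GSK3B kinase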); settings: HCT116 viability after GSK3B inhibitor, at 20 µM, stronger effect = higher value
# [5] = inhibition of endothelial tube formation, primary screen, imaging, VEGF stimulated, CD31 staining, tube area, NPC library (AID 1117340;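 active = compound that reduces growth-factor-driven endothelial tube area in a mixed cell culture, no cutoff stated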); settings: VEGF-stimulated ADSC/ECFC co-culture, at 10 µM, stronger effect = higher value
# [6] = glucagon-like peptide 1 release enhancers, primary assay, NCI-H716 cell line, NPC library (AID 1117341;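 active = compound raises GLP1 secretion from the human gut endocrine cells, with no numeric limit stated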); settings: NCI-H716 cells, at 10 µM, stronger effect = higher value
# [7] = HCT116 colon cancer cell growth inhibition, primary screen, CellTiter-Glo luminescence, NPC library (AID 1117342;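 active = compounds that lower survival of HCT116 colon cancer cells in the luminescence readout, no numeric limit stated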); settings: at 20 µM (top of the series)
# [8] = CellTiter-Glo luminescent readout of SW480 viability loss, NPC library primary (AID 1117343;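 active = compounds that lower viability of the colon cancer cells in the luminescence readout, with no numeric limit stated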); settings: CellTiter-Glo luminescence; at 20 µM (top of the series) unless noted
# [9] = decreased DLD-1 cellular survival, CellTiter-Glo luminescent readout, NPC compound collection, primary HTS (AID 1117346;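 active = compounds that lower survival of DLD-1 colon cancer cells in the luminescence readout, no cutoff given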); settings: DLD-1 viability, CellTiter-Glo luminescence; at 20 µM (top of the series)
# [10] = sensitizers of A549 cells to miR-34 induction, primary screen, imaging, A549 dox-inducible miR-34, nuclei and caspase counts (AID 1347080); settings: A549 miR-34 inducible, Hoechst nuclei count, 48 h
# [11] = survival rescue of mitochondrial mutant cells in low glucose, primary screen, MELAS cybrids, Rieske KO mouse fibroblasts, CellTiter-Glo (AID 1508586;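 active = mean z-score across replicates of 1.96 or higher in either the MELAS or the Rieske mutant cell line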;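 note: z relative to plate mean and SD of compound and empty wells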)
# [12] = viability rescue of complex I mutant cybrids, primary screen, cell-based, galactose medium, ATP luminescence (AID 1645843;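 active = z-score of at least 1.8 in each of two replicates, scored against plate mean and spread of sample wells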;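 note: positive z means more ATP and so rescue of galactose-driven cybrid death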); settings: complex I mutant cybrid cells, 72 h, stronger effect = higher value
# [13] = target: ATP-dependent translocase ABCB1 (Homo sapiens) (UniProt P08183); experiment: MDR1 (ABCB1) efflux transporter inhibition, cell-based (AID 377; in the data active = fluorescence slope change above about 50%); settings: MDR1-expressing cells, fluorescent substrate accumulation slope; stronger effect = higher value; concentration not given here
# [14] = hESC survival regulators, cell-based (AID 493140; call rule not given here;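 note: cells exposed to compounds for four days before counting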); settings: human embryonic stem cell survival screen; stronger effect = higher value
# [15] = target: NAD(+) hydrolase SARM1 (Homo sapiens) (UniProt Q6SZW1); experiment: SARM1 TIR NADase inhibitors, cell lysate, NAD-Glo luminescence (AID 1508614;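 active = compound whose remaining NAD level is above about 45 nM, limit read from the data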;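 note: higher remaining NAD means stronger inhibition of SARM1 NADase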); settings: SAM-TIR HEK293T lysate NADase, at 1 µM, stronger effect = higher value
# [16] = target: Mitogen-activated protein kinase 7 (Homo sapiens) (UniProt Q13164); experiment: ERK5 transactivation activators in reporter cells, primary screen, cell-based, HTS (AID 1508626;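 active = luciferase signal above three times the same-plate solvent-only control wells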;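 note: luciferase driven by Gal4-ERK5 fusion binding five Gal4 sites before minimal TATA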); settings: HeLa Gal4-ERK5 transactivation, 18 h, at 5 µM, stronger effect = higher value
# [17] = stronger effect = lower value, cell number ratio, induced over uninduced
# [18] = measured here: relative caspase fold change +Dox/-Dox
# [19] = measured here: total cells with miR-34 induction, stronger effect = lower value
# [20] = measured here: total cells without miR-34 induction
# [21] = MELAS cybrid survival, CellTiter-Glo 48 h, stronger effect = higher value
# [22] = Rieske KO mouse fibroblast survival, CellTiter-Glo 72 h
# Mitogen-activated protein kinase 7 (Homo sapiens), sequence (Q13164 whole entry, looked up, the tested form may be a part): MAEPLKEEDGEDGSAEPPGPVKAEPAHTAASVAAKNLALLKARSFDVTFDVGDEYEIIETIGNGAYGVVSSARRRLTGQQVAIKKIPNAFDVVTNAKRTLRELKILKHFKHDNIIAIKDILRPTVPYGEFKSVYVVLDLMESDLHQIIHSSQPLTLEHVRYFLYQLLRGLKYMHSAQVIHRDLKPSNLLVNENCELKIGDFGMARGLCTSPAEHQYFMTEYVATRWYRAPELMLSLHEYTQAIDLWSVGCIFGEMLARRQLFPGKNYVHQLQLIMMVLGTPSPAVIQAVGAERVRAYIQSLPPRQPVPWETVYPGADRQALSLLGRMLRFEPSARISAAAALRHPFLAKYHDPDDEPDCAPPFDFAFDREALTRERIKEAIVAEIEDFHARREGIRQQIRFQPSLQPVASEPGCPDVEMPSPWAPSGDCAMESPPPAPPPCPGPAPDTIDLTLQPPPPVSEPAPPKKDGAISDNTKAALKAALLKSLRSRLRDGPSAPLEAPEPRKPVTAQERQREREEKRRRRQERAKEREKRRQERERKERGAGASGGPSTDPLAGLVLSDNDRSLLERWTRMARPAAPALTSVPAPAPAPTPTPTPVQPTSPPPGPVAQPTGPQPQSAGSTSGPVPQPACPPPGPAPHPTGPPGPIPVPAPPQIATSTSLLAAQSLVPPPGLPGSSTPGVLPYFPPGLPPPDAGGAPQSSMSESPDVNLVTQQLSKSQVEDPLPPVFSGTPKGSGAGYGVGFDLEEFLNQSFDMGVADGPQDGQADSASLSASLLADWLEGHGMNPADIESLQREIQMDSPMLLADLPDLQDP
# NAD(+) hydrolase SARM1 (Homo sapiens), sequence (Q6SZW1 whole entry, looked up, the tested form may be a part): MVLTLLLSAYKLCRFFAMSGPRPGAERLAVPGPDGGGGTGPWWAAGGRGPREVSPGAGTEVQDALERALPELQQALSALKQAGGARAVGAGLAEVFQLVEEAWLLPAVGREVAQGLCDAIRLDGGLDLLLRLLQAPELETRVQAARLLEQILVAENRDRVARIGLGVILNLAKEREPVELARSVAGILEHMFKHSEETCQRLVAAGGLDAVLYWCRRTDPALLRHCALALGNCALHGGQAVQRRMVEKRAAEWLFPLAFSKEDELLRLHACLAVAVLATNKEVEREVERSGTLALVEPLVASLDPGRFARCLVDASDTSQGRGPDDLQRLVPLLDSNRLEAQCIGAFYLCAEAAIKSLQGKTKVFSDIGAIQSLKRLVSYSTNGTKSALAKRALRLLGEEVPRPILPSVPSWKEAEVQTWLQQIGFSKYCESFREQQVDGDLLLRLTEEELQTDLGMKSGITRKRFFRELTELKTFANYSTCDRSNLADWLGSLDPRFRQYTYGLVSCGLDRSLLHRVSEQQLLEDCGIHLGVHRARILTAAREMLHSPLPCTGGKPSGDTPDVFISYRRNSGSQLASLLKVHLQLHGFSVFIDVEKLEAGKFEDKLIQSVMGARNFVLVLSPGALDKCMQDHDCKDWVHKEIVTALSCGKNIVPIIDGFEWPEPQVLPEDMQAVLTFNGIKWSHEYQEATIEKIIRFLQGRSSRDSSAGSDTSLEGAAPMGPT
# ATP-dependent translocase ABCB1 (Homo sapiens), sequence (P08183 whole entry, looked up): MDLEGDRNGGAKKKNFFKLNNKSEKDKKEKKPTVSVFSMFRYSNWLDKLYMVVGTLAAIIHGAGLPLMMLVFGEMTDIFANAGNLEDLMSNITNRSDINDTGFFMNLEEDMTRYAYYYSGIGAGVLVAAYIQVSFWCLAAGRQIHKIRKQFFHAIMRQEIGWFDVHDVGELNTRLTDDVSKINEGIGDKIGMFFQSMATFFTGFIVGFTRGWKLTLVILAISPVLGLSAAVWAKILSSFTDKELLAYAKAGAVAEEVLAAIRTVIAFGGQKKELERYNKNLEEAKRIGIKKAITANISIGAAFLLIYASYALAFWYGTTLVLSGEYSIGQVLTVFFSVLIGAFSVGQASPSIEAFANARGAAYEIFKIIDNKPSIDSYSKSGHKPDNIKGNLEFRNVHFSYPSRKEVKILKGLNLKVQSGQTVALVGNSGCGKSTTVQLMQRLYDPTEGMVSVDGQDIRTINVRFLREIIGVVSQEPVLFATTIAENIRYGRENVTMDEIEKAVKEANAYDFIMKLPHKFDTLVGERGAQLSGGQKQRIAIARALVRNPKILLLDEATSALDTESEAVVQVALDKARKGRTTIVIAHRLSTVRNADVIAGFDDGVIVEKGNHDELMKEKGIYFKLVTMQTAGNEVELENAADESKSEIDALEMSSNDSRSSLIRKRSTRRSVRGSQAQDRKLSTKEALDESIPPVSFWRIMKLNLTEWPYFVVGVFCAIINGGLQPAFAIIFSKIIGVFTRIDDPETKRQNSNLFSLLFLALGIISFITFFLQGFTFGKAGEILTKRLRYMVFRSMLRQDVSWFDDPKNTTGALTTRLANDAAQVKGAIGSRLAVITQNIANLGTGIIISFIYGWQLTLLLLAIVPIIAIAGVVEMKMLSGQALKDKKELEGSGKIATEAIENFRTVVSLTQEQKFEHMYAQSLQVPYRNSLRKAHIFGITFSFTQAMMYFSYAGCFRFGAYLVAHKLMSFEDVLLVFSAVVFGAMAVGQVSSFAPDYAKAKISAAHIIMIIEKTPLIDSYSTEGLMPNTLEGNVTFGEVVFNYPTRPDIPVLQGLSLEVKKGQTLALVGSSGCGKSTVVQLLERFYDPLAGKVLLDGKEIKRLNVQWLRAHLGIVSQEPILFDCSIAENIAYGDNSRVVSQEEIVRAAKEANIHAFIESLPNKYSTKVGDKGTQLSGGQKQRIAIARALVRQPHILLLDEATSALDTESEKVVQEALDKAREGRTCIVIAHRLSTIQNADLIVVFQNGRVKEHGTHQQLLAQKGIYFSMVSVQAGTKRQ
compound,measurement,setting,value
CN(Cc1ccc(C(C)(C)C)cc1)Cc1cccc2ccccc12,parasite load remaining,[1],43.3% (inactive)
same,viability,[1],140%
same,nuclear beta-catenin stimulation,[2]; at 10 µM,-1.4% (inactive)
same,nuclear beta-catenin stimulation,"[2]; stimulation, at 2 µM",-0.7%
same,insulin secretion stimulation,[3],-1% (inactive)
same,viability decrease,[4],37.6% (inactive)
same,tube area decrease,[5],7.1% (inactive)
same,GLP1 secretion stimulation,[6],-4% (inactive)
same,inhibition of viability,[7],50.7% (active)
same,viability decrease (inhibition),[8],62.7% (active)
same,viability decrease (inhibition),[9],37.8% (inactive)
same,fold change,[10]; [17],0.848 (inactive) and 0.895 (inactive)
same,fold change,[10]; [18],0.76 and 0.344
same,cell count,[10]; [19],7540 and 9920
same,cell count,[10]; [20],8900 and 11100
same,z-score,[11]; [21],-0.284 (inactive) and -0.0947 (inactive) and -0.415 (inactive)
same,z-score,[11]; [22],-0.307 and 0.166 and -0.508
same,z-score,[12],-1.71 (inactive)
CC1(C)[C@@H](OC(=O)CCC(=O)O)CC[C@]2(C)[C@H]3C(=O)C=C4[C@@H]5C[C@@](C)(C(=O)O)CC[C@]5(C)CC[C@@]4(C)[C@]3(C)CC[C@@H]12,fluorescence slope change,[13],123% (active)
same,survival,[14],4.33 (inactive)
same,parasite load remaining,[1],77.3% (inactive)
same,viability,[1],94.7%
same,nuclear beta-catenin stimulation,[2]; at 10 µM,4.8% (inactive)
same,nuclear beta-catenin stimulation,"[2]; stimulation, at 2 µM",1.3%
same,insulin secretion stimulation,[3],-1% (inactive)
same,viability decrease,[4],50.3% (active)
same,tube area decrease,[5],15.3% (inactive)
same,GLP1 secretion stimulation,[6],2.7% (inactive)
same,inhibition of viability,[7],43.6% (inactive)
same,viability decrease (inhibition),[8],15.1% (inactive)
same,viability decrease (inhibition),[9],35.6% (inactive)
same,fold change,[10]; [17],0.87 (inactive)
same,fold change,[10]; [18],1.72
same,cell count,[10]; [19],9330
same,cell count,[10]; [20],10700
same,z-score,[11]; [21],0.704 (inactive)
same,z-score,[11]; [22],0.0878
same,remaining NAD,[15],10 nM (inactive)
same,luciferase signal,[16],60 AU (inactive)
CCOc1ccccc1OCCN[C@H](C)Cc1ccc(OC)c(S(N)(=O)=O)c1,parasite load remaining,[1],30.6% (inactive)
same,viability,[1],71%
same,nuclear beta-catenin stimulation,[2]; at 10 µM,0.2% (inactive)
same,nuclear beta-catenin stimulation,"[2]; stimulation, at 2 µM",3%
same,insulin secretion stimulation,[3],1.6% (inactive)
same,viability decrease,[4],4.2% (inactive)
same,tube area decrease,[5],-2.4% (inactive)
same,GLP1 secretion stimulation,[6],2.3% (inactive)
same,inhibition of viability,[7],4.1% (inactive)
same,viability decrease (inhibition),[8],6.6% (inactive)
same,viability decrease (inhibition),[9],5.8% (inactive)
same,fold change,[10]; [17],0.868 (inactive)
same,fold change,[10]; [18],1.51
same,cell count,[10]; [19],9140
same,cell count,[10]; [20],10500
same,z-score,[11]; [21],-0.622 (inactive)
same,z-score,[11]; [22],-1.24
same,remaining NAD,[15],10 nM (inactive)
same,z-score,[12],-0.32 (inactive)
CC(C=CC=C(C)C=CC1=C(C)CCCC1(C)C)=CC=CC=C(C)C=CC=C(C)C=CC1=C(C)CCCC1(C)C,nuclear beta-catenin stimulation,[2]; at 10 µM,1.5% (inactive)
same,nuclear beta-catenin stimulation,"[2]; stimulation, at 2 µM",1.5%
same,insulin secretion stimulation,[3],3.2% (inactive)
same,viability decrease,[4],-39.2% (inactive)
same,tube area decrease,[5],5.4% (inactive)
same,GLP1 secretion stimulation,[6],5.7% (inactive)
same,inhibition of viability,[7],1.37% (inactive)
same,viability decrease (inhibition),[8],19.1% (inactive)
same,viability decrease (inhibition),[9],3.2% (inactive)
same,fold change,[10]; [17],0.877 (inactive)
same,fold change,[10]; [18],0.984
same,cell count,[10]; [19],7760
same,cell count,[10]; [20],8840
same,z-score,[11]; [21],-0.304 (inactive)
same,z-score,[11]; [22],0.553
O=S(=O)(O)Oc1ccc(C(c2ccc(OS(=O)(=O)O)cc2)c2ccccn2)cc1,nuclear beta-catenin stimulation,[2]; at 10 µM,-1.8% (inactive)
same,nuclear beta-catenin stimulation,"[2]; stimulation, at 2 µM",1.7%
same,insulin secretion stimulation,[3],-1.2% (inactive)
same,viability decrease,[4],-2.3% (inactive)
same,tube area decrease,[5],11.8% (inactive)
same,GLP1 secretion stimulation,[6],1.3% (inactive)
same,inhibition of viability,[7],-5.5% (inactive)
same,viability decrease (inhibition),[8],-2.2% (inactive)
same,viability decrease (inhibition),[9],-5.9% (active)
same,fold change,[10]; [17],0.9 (inactive)
same,fold change,[10]; [18],1.41
same,cell count,[10]; [19],8720
same,cell count,[10]; [20],9690
same,z-score,[11]; [21],-0.185 (inactive)
same,z-score,[11]; [22],-0.14
COc1ccc(C=CC(=O)Nc2ccccc2C(=O)O)cc1OC,nuclear beta-catenin stimulation,[2]; at 10 µM,-1.3% (inactive)
same,nuclear beta-catenin stimulation,"[2]; stimulation, at 2 µM",2.1%
same,insulin secretion stimulation,[3],0.9% (inactive)
same,viability decrease,[4],4.3% (inactive)
same,tube area decrease,[5],-1.3% (inactive)
same,GLP1 secretion stimulation,[6],-5.7% (inactive)
same,inhibition of viability,[7],-5.8% (inactive)
same,viability decrease (inhibition),[8],4.8% (inactive)
same,viability decrease (inhibition),[9],-29.2% (inactive)
same,fold change,[10]; [17],0.906 (inactive) and 0.975 (inactive)
same,fold change,[10]; [18],1.48 and 0.856
same,cell count,[10]; [19],9440 and 8000
same,cell count,[10]; [20],10400 and 8210
same,z-score,[11]; [21],-0.386 (inactive)
same,z-score,[11]; [22],0.573
same,z-score,[12],0.955 (inactive)
Cc1ccc(Nc2c(F)cccc2Cl)c(CC(=O)O)c1,nuclear beta-catenin stimulation,[2]; at 10 µM,1% (inactive)
same,nuclear beta-catenin stimulation,"[2]; stimulation, at 2 µM",3.4%
same,insulin secretion stimulation,[3],-0.3% (inactive)
same,viability decrease,[4],0.4% (inactive)
same,tube area decrease,[5],-20.6% (active)
same,GLP1 secretion stimulation,[6],3.1% (inactive)
same,inhibition of viability,[7],-25.8% (inactive)
same,viability decrease (inhibition),[8],-2.2% (inactive)
same,viability decrease (inhibition),[9],-9.1% (inactive)
same,fold change,[10]; [17],0.931 (inactive)
same,fold change,[10]; [18],0.932 and 0.672
same,cell count,[10]; [19],8200 and 8630
same,cell count,[10]; [20],8810 and 9270
same,z-score,[11]; [21],-0.194 (inactive)
same,z-score,[11]; [22],0.00857
same,remaining NAD,[15],10 nM (inactive)
CC(C)(C)NC[C@H](O)COc1cccc2c1CCCC2=O,survival,[14],3.08 (inactive)
same,parasite load remaining,[1],68.1% (inactive)
same,viability,[1],89.1%
same,nuclear beta-catenin stimulation,[2]; at 10 µM,0% (inactive)
same,nuclear beta-catenin stimulation,"[2]; stimulation, at 2 µM",0.3%
same,insulin secretion stimulation,[3],3.7% (inactive)
same,viability decrease,[4],17.1% (inactive)
same,tube area decrease,[5],1% (inactive)
same,GLP1 secretion stimulation,[6],8.6% (inactive)
same,inhibition of viability,[7],13.8% (inactive)
same,viability decrease (inhibition),[8],-11.3% (inactive)
same,viability decrease (inhibition),[9],2.7% (inactive)
same,fold change,[10]; [17],0.883 (inactive)
same,fold change,[10]; [18],1.03
same,cell count,[10]; [19],9340
same,cell count,[10]; [20],10600
same,z-score,[11]; [21],0.581 (inactive)
same,z-score,[11]; [22],0.045
same,remaining NAD,[15],10 nM (inactive)
same,luciferase signal,[16],88 AU (inactive)
Cc1ncc(C[n+]2csc(CCO)c2C)c(N)n1,fluorescence slope change,[13],80.3% (active)
same,survival,[14],12.6 (inactive)
same,parasite load remaining,[1],161% (inactive) and 60.9% (inactive)
same,viability,[1],98.2% and 74.9%
same,nuclear beta-catenin stimulation,[2]; at 10 µM,-1.9% (inactive)
same,nuclear beta-catenin stimulation,"[2]; stimulation, at 2 µM",-0.8%
same,insulin secretion stimulation,[3],3.8% (inactive)
same,viability decrease,[4],-12.9% (inactive)
same,tube area decrease,[5],-6.7% (inactive)
same,GLP1 secretion stimulation,[6],-1.3% (inactive)
same,inhibition of viability,[7],5% (inactive)
same,viability decrease (inhibition),[8],7.9% (inactive)
same,viability decrease (inhibition),[9],1.8% (inactive)
same,fold change,[10]; [17],0.836 (inactive)
same,fold change,[10]; [18],1.04
same,cell count,[10]; [19],8780
same,cell count,[10]; [20],10500
same,z-score,[11]; [21],0.823 (inactive)
same,z-score,[11]; [22],0.201
same,remaining NAD,[15],10 nM (inactive)
same,luciferase signal,[16],44 AU (inactive)
